Source: PubChem BioAssay (NCATS)
Inconclusive results are not listed. Values without a mark were called inactive. Activity calls are given as the source filed them. Calls come from the whole dose curve; as a rule, active = well fitted inhibition curve with a large enough effect; inconclusive = small, poorly fitted or top-dose-only effect; inactive = no such curve, though single readings can be large or run the other way.

molecular target: Nuclear receptor ROR-gamma (Homo sapiens) (UniProt P51449); test: qHTS assay for small molecule antagonists of the retinoid-related orphan receptor gamma (ROR-gamma) signaling pathway (AID 651802); conditions: ROR-gamma antagonist cell reporter assay; series mostly up to 92.2 µM; activity change, negative = inhibition: at the top concentration; note: nearly all actives have a fitted effect of over 60% in size
Sequence (P51449 whole entry, looked up): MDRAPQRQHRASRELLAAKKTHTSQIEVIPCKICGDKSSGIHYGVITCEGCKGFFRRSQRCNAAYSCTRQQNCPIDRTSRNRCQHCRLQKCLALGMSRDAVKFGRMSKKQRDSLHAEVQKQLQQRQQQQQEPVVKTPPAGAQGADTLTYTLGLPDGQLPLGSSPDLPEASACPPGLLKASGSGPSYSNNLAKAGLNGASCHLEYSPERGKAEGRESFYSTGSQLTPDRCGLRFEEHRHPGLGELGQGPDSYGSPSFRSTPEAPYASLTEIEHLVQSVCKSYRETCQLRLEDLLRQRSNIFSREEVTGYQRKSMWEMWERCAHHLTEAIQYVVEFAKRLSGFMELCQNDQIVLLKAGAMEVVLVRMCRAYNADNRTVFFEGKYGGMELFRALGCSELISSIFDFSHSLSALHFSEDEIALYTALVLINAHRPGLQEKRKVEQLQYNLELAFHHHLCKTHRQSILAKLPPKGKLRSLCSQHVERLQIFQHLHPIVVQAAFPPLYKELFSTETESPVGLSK
Excerpt: National Center for Advancing Translational Sciences [NCATS]
NIH Chemical Genomics Center [NCGC]
National Institutes of Environmental Health Sciences [NIEHS]
National Toxicology Program [NTP]
Nuclear steroid hormone receptors are involved in many biological processes including inflammatory responses, cell proliferation, and apoptosis. Environmental factors or compounds disrupting these nuclear receptor pathways and gene expression may promote susceptibility to immunotoxicants and autoimmune diseases. One important group of these expression factors are the retinoid-related orphan receptors. To assess compounds that may interfere with the retinoid-related orphan receptor gamma (ROR-gamma) transcription factor, a cell-based luciferase assay was used.
The CHO cell-based assay utilizes a TET-inducible ROR expression factor and ROR response element-LUC reporter gene. Reporter activity was induced using doxycycline and measured after 16hr incubation. Luminescence was read using Viewlux (PerkinElmer), where a decrease in reporter activity would show a decrease in luminescence.
1,000 cells in 4 uL/well were dispensed into white wall/solid bottom 1536-well plates using a Multidrop Combi (Thermo Scientific) dispenser. Following transfer of 23 nL compound or DMSO vehicle by a pin tool, the plates were treated with 1 ul doxycycline to induce reporter gene activity. After 16hr incubation at 37C and 5% CO2, 5uL one-glo (promega) was added to each plate and following 30 min incubation at room temperature, luminescence was quantified on a ViewLux (PerkinElmer) plate reader.
% is set by controls: 0 for no effect and ±100 for the full control effect; potency is the fitted concentration of half-maximal effect.

Row | Compound | Potency | activity change, negative = inhibition
1 | C=CC(N)=O | inactive | 
2 | COP(=S)(OC)Oc1ccc([N+](=O)[O-])cc1 |  | -12.7%
3 | COC1=CC(=O)O[C@@H](/C=C/c2ccc3c(c2)OCO3)C1 |  | -12.7%
4 | CCOP(=S)(OCC)Oc1ccc([N+](=O)[O-])cc1 | inactive | 
5 | C[C@]12CC[C@H]3[C@@H](CCC4=CC(=O)CC[C@@]43C)[C@@H]1CC[C@@H]2O | 26.6 µM (active) | 
6 | Clc1ccc2ccccc2c1 |  | 7.98%
7 | C=CC(=C)C |  | -10.2%
8 | N#CCCCl | inactive | 
9 | C=CCOC(C)=O |  | 0.844%
10 | COc1ccc(C=O)cc1OC |  | 10.3%
11 | C/C=C/c1ccc2c(c1)OCO2 |  | -13.5%
12 | CC(C)(C)OOC(C)(C)C |  | 1.41%
13 | Cc1ccccc1N | inactive | 
14 | C=CC(=O)OCC |  | 8.59%
15 | Brc1ccccc1 |  | 15.4%
16 | [O-][Br+2]([O-])O | inactive | 
17 | CC(O)CCl (stereo not given) |  | 5.89%
18 | CC(C)(c1ccccc1)c1ccc(O)cc1 |  | -20.3%
19 | Nc1ccccc1Cl |  | 7.96%
20 | Clc1cc(Cl)c(-c2cc(Cl)c(Cl)cc2Cl)cc1Cl |  | -21.7%

Row | Compound | Potency | activity change, negative = inhibition
21 | CCCSC(=O)Cl |  | 5.45%
22 | OCC1CO1 (stereo not given) |  | 4.63%
23 | c1ccc(N=Nc2ccccc2)cc1 |  | 4.97%
24 | c1ccc(OP(Oc2ccccc2)Oc2ccccc2)cc1 |  | -17.9%
25 | OCC(Br)CBr (stereo not given) |  | -3.86%
26 | C=C(C)C(=O)OCC1CO1 (stereo not given) |  | 5.4%
27 | O=S1OCC2C(CO1)C1(Cl)C(Cl)=C(Cl)C2(Cl)C1(Cl)Cl (stereo not given) | 21.1 µM (active) | 
28 | O=C=NC1CCCCC1 | inactive | 
29 | Clc1nc(Cl)nc(Nc2ccccc2Cl)n1 |  | 20.1%
30 | COc1ccc(N)cc1 | inactive | 
31 | CN=C=S |  | 12.1%
32 | CNC(=O)O/N=C/C(C)(C)SC |  | -10.3%
33 | Cc1cccc(C#N)c1 |  | -21.2%
34 | O=NN(c1ccccc1)c1ccccc1 |  | -6.85%
35 | Cc1ccc(O)c(C)c1 |  | -10.2%
36 | CCNc1nc(Cl)nc(NC(C)C)n1 |  | 15.5%
37 | C[N+](C)(C)Cc1ccccc1 |  | -0.676%
38 | ClC(Cl)=C(Cl)C(Cl)=C(Cl)Cl |  | 16.1%
39 | C=C(Cl)Cl |  | 35.5%
40 | Cc1ccc2ccccc2c1 |  | -6.24%
